Bioassay records as filed in PubChem.
697 NFkB inh = inhibitors of the PMA/ionomycin-induced NF-kB reporter in 697 B cells. inhibition, % at 4 µM. 697 B-cell NF-kB luciferase reporter, 16 h. hit rate 0.33% among 330,000; in the data active = inhibition above about 35%
H9c2 TAG inh = inhibitors of triacylglycerol accumulation; H9c2 cells, Nile Red lipid (TAG) fluorescence; cells loaded with 200 µM oleic acid; inhibition, % at 12.5 µM; hit rate 0.66% among 230,000; AID 651582;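 active = pattern-corrected inhibition of lipid staining of at least 50% with the nuclear-stain viability signal not falling by more than 50%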;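 also: 0% = DMSO wells and 100% = triacsin C control wells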
Jurkat NFkB inh = inhibitors of the PMA/ionomycin-induced NF-kB reporter in Jurkat cells. hit rate 0.53% among 330,000. inhibition, % at 4 µM. PMA/ionomycin-induced NF-kB luciferase reporter, luminescence; in the data active = inhibition above about 50%
Gli-Sufu antag = blocks Gli-Sufu signaling in a luciferase reporter; Sufu-KO-LIGHT fibroblasts, Gli luciferase reporter luminescence; inhibition, % at 5 µM; hit rate 0.74% among 340,000; AID 588413;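 active = inhibition above about 55%, limit read from the data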;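 also: 0% = DMSO-treated cells and 100% = wells with medium but no cells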
Shn3 3UTR inh = inhibitors of Schnurri-3 3'UTR reporter in osteoblasts. hit rate 0.52% among 360,000. AID 588674. Clone20 osteoblast Shn3 3'UTR firefly luciferase, 24 h. inhibition, % at 12.5 µM;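 active = mean inhibition of at least 75% with every replicate also reaching 75%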;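 also: 0% = median of neutral control wells and 100% = pilot-screen positive control compound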
aSyn UTR inh = 5' untranslated region of α-synuclein, MLPCN primary screen; alpha-synuclein 5'UTR reporter, inhibitor activity; inhibition, % (tested at 7.5 µM); hit rate 0.82% among 300,000; AID 1813; in the data active = inhibition above about 60%;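 also: H4 neuroglioblastoma cells stably carrying SNCA 5'UTR luciferase fusion; 0% = DMSO wells and 100% = positive control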
* marks the source's active call; other numbers are inactive results; / = not tested or not shown; ! = not active in a repeat. Most compounds without a hit are left out; they make up all but 2.3% or so of the library.

SMILES	697 NFkB inh	H9c2 TAG inh	Jurkat NFkB inh	Gli-Sufu antag	Shn3 3UTR inh	aSyn UTR inh
COC(=O)c1ccccc1NCc1cc(=O)oc2cc(O)c(O)cc12	-50.5	/	6.3	20.1	-4.4	-5.3
COc1ccc(-c2nc(-c3ccncc3)no2)cc1	/	/	/	-96.6	-23.9	-52.7
COc1cc2c(cc1OC)-c1cc(NC3CCCCCCC3)nc(=O)n1CC2	21.7	18.0	-9.3	-0.4	11.7	70.0*
Cc1ccc(C(=O)N/N=C\c2ccccc2[N+](=O)[O-])cn1	/	/	/	-43.8	-89.9	-111.1
CCCCCN(C(=O)CCC(=O)OCc1cccc(Cl)c1)c1c(N)n(CCCC)c(=O)[nH]c1=O	23.9	8.7	-6.8	-4.8	13.2	19.5
COc1ccc([C@H]2C[C@@H](O)[C@H](n3cc(-c4ccc(F)cc4)nn3)CN2C(=O)C2CCCCC2)cc1	/	-14.5	/	/	-5.8	/
O=C(NCCNc1ccc([N+](=O)[O-])cc1C(F)(F)F)c1ccccc1F	-11.2	1.6	8.2	13.0	47.7	21.5
Cc1ccc(NC2=C(Cl)C(=O)OC2OC(C)C)c(C)c1 (stereo not drawn)	23.9	/	7.5	13.8	-14.7	69.2*
C[C@H]1COC2=C1C(=O)C(=O)c1c2ccc2c1CCCC2(C)C	/	/	/	-12.3	9.1	101.6*
CC(=O)c1cc(F)c(N2CCN(c3ccc([N+](=O)[O-])cc3F)CC2)cc1C	-27.5	/	-1.7	1.5	37.2	10.1
COc1cc2c(cc1OC)C(C)N(C(=O)Nc1cc(C)cc(C)c1)CC2 (stereo not drawn)	-29.0	/	33.1	-4.7	17.1	-37.8
O=[N+]([O-])c1ccccc1N=Nc1c(O)[nH]c2ccc(F)cc12	/	10.0	/	-12.9	85.1*	/
Cc1nc2ncnn2c(C)c1CCC(=O)NCc1ccc2c(c1)OCO2	9.8	16.9	-6.3	4.0	-1.5	8.3
Cc1nc2c(=O)n(C)c(=O)n(C)c2nc1Cl	/	/	/	5.3	96.8*	-5.6
O=c1oc(C2(O)CCCCC2)cc2ccccc12	3.1	17.8	-4.9	4.0	12.5	/
C=CCn1c(=O)c2ccccc2n2c(SCC(=O)/C(C#N)=C(\C)N)nnc12	3.3	-14.1	7.6	-2.3	93.3*!	-5.1
Oc1c(C(Nc2cccc(C(F)(F)F)c2)c2ccncc2)ccc2cccnc12 (stereo not drawn)	-17.7	96.0	8.0	2.3	97.1*	81.9*
C[C@@H](C[C@@H](O)[C@H](O)C(C)(C)O)[C@@H]1CC[C@]2(C)C3=CC[C@H]4C(C)(C)C(=O)CC[C@]4(C)[C@H]3CC[C@@]12C	6.5	-44.7	26.0	31.4	92.1*	-3.9
O=C(Cn1c2ccccc2c(=O)c2ccccc21)N/N=C/c1ccc(N2CCCC2)c([N+](=O)[O-])c1	/	/	/	4.8	2.5	111.0*
COc1cc(SC)ccc1C(=O)Nc1ncc(Cl)cc1Cl	-54.1	-8.2	-96.7	-69.0	-52.7	-90.8
CCn1c(Cc2ccc(OC)cc2)nc2ccccc21	0.4	-25.3	-1.4	28.3	-55.7	13.6
CN=c1scc(-c2ccc(F)cc2)n1/N=C/c1ccc(O)c(O)c1	-146.7	16.3	33.5	58.2*	88.9*	/
COCCOC(=O)c1[nH]c2c(c1C)C(=O)CC(c1cc(OC)ccc1OC)C2 (stereo not drawn)	16.8	47.2	37.5	-7.4	18.4	-27.2
O=C(Nc1cc(C(F)(F)F)ccc1N1CCCC1)C1=COCCO1	16.9	9.9	-0.5	4.9	9.1	1.9
CCc1ccc(NC(=O)C(=O)NCCN2CCN(C(=O)c3ccc(OC)cc3)CC2)cc1	/	-11.9	/	/	9.2	/
SMILES	697 NFkB inh	H9c2 TAG inh	Jurkat NFkB inh	Gli-Sufu antag	Shn3 3UTR inh	aSyn UTR inh
CCC(=O)Nc1cc2nn(-c3ccc(C)cc3)nc2cc1C	-239.8	2.6	-54.0	39.5	49.8	80.3*
COC(=O)C1=C(C(=O)OC)[C@@H]2N(Cc3ccccc3)c3ccccc3[C@@]23C[C@@H](C(=O)OC)N(C(=O)c2ccc(Br)cc2)C3=N1	13.0	-1.2	32.9	-0.3	96.6*	42.8
CCC(C)n1nccc1NC(=O)C(C)OC(=O)c1cc2ccccc2[nH]1 (stereo not drawn)	-3.7	14.7	7.6	6.2	7.1	14.5
O=C(N/N=C/c1cc(Br)ccc1O)c1cccc(N2CCCC2=O)c1	-37.6	27.6	13.7	40.6	82.8	68.4*
CC(C)(C)c1ccc(-n2nc(C#N)c(Cl)cc2=O)cc1	13.0	/	39.7	-1.7	97.9*	-25.4
O=C(Nc1ccc(Oc2c(F)c(F)c(F)c(F)c2F)cc1)OC1CCN2Cc3ccccc3N=C12 (stereo not drawn)	-53.8	16.9	12.3	13.2	50.3	104.4*
CCN(CC(=O)Nc1ccccc1C(F)(F)F)C(=O)c1cc(S(=O)(=O)N(C)C)ccc1N1CCCC1	19.4	8.3	11.7	-3.6	-9.8	-6.4
O=C(NNC(=O)c1ccccc1OCc1ccccc1)c1ccccc1O	-38.5	3.3	8.1	13.8	57.6	64.9*
COC(=O)CS(=O)(=O)c1nnc([C@H](Cc2ccccc2)NC(=O)OC(C)(C)C)o1	-10.8	-3.9	30.2	-11.7	96.1*	19.5
CN1CCN(Cc2nc3ccccc3c(=O)n2Cc2nc(-c3cccc([N+](=O)[O-])c3)cs2)CC1	1.0	/	-1.2	15.8	17.8	/
CCCC(=O)Nc1ccc(C(=O)NCc2ccccn2)cc1	2.4	3.0	-4.4	-28.2	17.8	-5.4
NC(=O)c1cc2c3ccccc3ccn2c1-c1ccccc1	/	/	/	4.9	-66.5	113.0*
CC(C(=O)NCC1CCCO1)N1C(=O)C2C3CC(C(Br)C3Br)C2C1=O (stereo not drawn)	6.8	-2.0	1.1	2.0	-1.3	-14.0
CN1\C(=C/C=C/C=C/C=[N+](C)C)C(C)(C)c2ccccc21	/	-66.9	/	46.2	89.4*	36.0
C=C1CC(COc2ccc3c(C)c(Cl)c(=O)oc3c2)(c2ccccc2)OC1=O (stereo not drawn)	/	76.6	/	5.6	96.2*	/
CC(=O)Nc1ccc(S(=O)(=O)NC2=C(N3CCN(C)CC3)C(=O)c3ccccc3C2=O)cc1	-11.0	/	29.3	-8.9	13.7	70.6*
CCOc1ccc(NC(=O)CC(=O)Nc2ccc(OCC)cc2)cc1	1.5	/	-5.8	-7.3	-8.3	-14.5
CCN=C1S/C(=C\c2ccc(O)c(OCC)c2)C(=O)N1CC	-10.2	/	-3.4	-23.1	-29.6	68.2*
COc1ccc(NS(=O)(=O)c2ccc(C(=O)N3CCCCCC3)cc2)cc1	-13.6	-20.8	5.1	14.3	82.4*	/
Cn1cccc1C(=O)NC(=O)COC(=O)c1ccc(S(C)(=O)=O)cc1	13.5	-2.9	13.8	-44.1	-3.5	/
O=C(NCCc1c[nH]c2ccccc12)Nc1cccc2ccccc12	-22.8	-3.8	8.3	7.0	-0.5	3.3
Cc1coc2c1C(=O)C(=O)c1c-2ccc2c1CCCC2(C)C	5.5	/	-6.6	-17.4	-11.3	63.0*
COc1ccc(CSC2=C(C#N)C(=O)NC3(CCCCC3)S2)cc1	/	-8.4	/	/	-18.7	/
CCOc1ccc(C2=Nn3c(nnc3-c3ccc(OC)cc3)SC2)cc1	/	/	/	12.6	22.0	84.3*
Cc1cc2nc3ccc(=[N+](C)C)cc-3sc2cc1N	/	103.7	/	28.2	-19.1	91.2*
CCC(=O)NC(C)c1cc(Cl)c2cccnc2c1O (stereo not drawn)	-1.3	9.5	-5.4	18.0	91.1*	/
